# Measurements as given in PubChem BioAssay AID1508621 (National Center for Advancing Translational Sciences (NCATS), 2021).
# Records with an inconclusive call do not appear. Activity calls are given as the source filed them. Calls follow the shape of the dose curve; as a rule, active = well fitted inhibition curve with a large enough effect; inconclusive = small, poorly fitted or top-dose-only effect; inactive = no such curve, though single readings can be large or run the other way.
# Experiment: Confirmatory qHTS for Identification of Small Molecule Inhibitors of Huntingtin Promoter Activity; also: nearly all actives have a fitted effect of over 65% in size;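 as to activity change, negative = inhibition: 0% = vehicle control and -100% = zero luminescence signal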
# Conditions: HEK293 HTT promoter firefly luciferase reporter, 24 h; series mostly up to 57.5 µM; activity change, negative = inhibition: at the top concentration
# How it was run: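 Plated reporter HEK293 cells (24 h) received library compounds at up to 57.5 uM final or 50 uM PTC124, incubated 24 h at 37C; firefly luciferase luminescence was then recorded with Dual-Glo reagent.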
# Potency is read from the fitted curve at half-maximal effect.
Compound,Potency,"activity change, negative = inhibition"
C[n+]1cc2c3c(ccc2c2ccc4cc5c(cc4c21)OCO5)OCO3,5.86 µM (active),–
CN(C)c1ccc(Nc2nc(N)n(C(=O)c3c(F)cccc3F)n2)cc1,–,107% (inactive)
O=C(Nc1nc2cccc(-c3ccc(CN4CCS(=O)(=O)CC4)cc3)n2n1)C1CC1,–,8.38% (inactive)
COc1ccc(NC(=O)Cn2c(SCc3ccc(C)cc3)nc3cccnc32)cc1OC,–,-6.27% (inactive)
CCc1c(C)sc2c1CCN(Cc1ccc(F)cc1)C2c1ccccc1 (configuration not stated),–,-16.4% (inactive)
COc1ccc(Cn2c(CO)cnc2SCc2ccc(F)cc2)cc1,–,-8.93% (inactive)
COc1ccc(C(C)n2c(C)c3c(C)nnc(C)c3c2C)cc1 (configuration not stated),–,-20.6% (inactive)
Cc1ccc(N2C(=O)C(CC(=O)Nc3ccccc3)N(CCC3=CCCCC3)C2=O)cc1 (configuration not stated),–,-1.96% (inactive)
O=C(C=Cc1ccc(CN(CCO)CCc2c[nH]c3ccccc23)cc1)NO,–,335% (inactive)
Cc1cc(C)cc(NC(=O)Nc2cccs2)c1,–,-0.991% (inactive)
Cc1ccc(-n2ncc3c(N(CCO)Cc4ccccc4)ncnc32)cc1,–,15.7% (inactive)
C#C[C@]1(O)CC[C@H]2[C@H]3CCc4cc(OC)ccc4[C@H]3CC[C@@]21C,–,-8.88% (inactive)
CCCCc1nc2cc(C=CC(=O)NO)ccc2n1CCN(CC)CC,–,486% (inactive)
N#CC[C@H](C1CCCC1)n1cc(-c2ncnc3[nH]ccc23)cn1,–,4.44% (inactive)
COc1ccc(C(=O)Nc2cccc(-c3cn4ccsc4n3)c2)c(OC)c1,–,10.7% (inactive)
Cc1cc(NC(=O)c2cc(-c3ccc(Cl)cc3)on2)nn1Cc1ccc(Cl)cc1,–,-27% (inactive)
COCCn1c2c([n+](Cc3cnccn3)c1C)C(=O)c1ccccc1C2=O,0.0953 µM (active),–
